High-throughput results as filed in PubChem.
MITF TRPM1 inh: MITF TRPM1 promoter inhibition in SK-MEL-5 cells | SK-MEL-5 TRPM1 promoter luciferase, 24 h | inhibition, % at 12.5 µM | actives 0.83% (n = 330,000);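 active means mean inhibition across replicates of 60% or more, whatever share of single replicates reaches that level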
Peg3 promoter: inhibitors of Peg3 promoter. actives 1.7% (n = 360,000). inhibition, % at 20 µM. HeLa PEG-Prom luciferase reporter, luminescence, overnight. AID 588405;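 active means inhibition of at least 50% at 20 µM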
KKLEB tox: reduces viability of KKLEB cystic fibrosis airway cells | actives 0.36% (n = 360,000) | AID 602141 | activity change (cytotoxicity), % at 5 µM | KKLEB CF airway cells viability, ATPlite luminescence, overnight; active compounds read low; cells stimulated with P. aeruginosa culture filtrate;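 active means corrected activity change at or below -50% at 5 µM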
EBV LMP1 NFkB: reduces LMP1-driven NF-kappaB luciferase signal; LMP1-induced NF-kappaB luciferase reporter cells, luminescence; actives 0.69% (n = 350,000); AID 504558; inhibition, % at 12.5 µM; in the data active means inhibition above about 41%;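 further: 0% = neutral control wells and 100% = reference inhibitor control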
Shn3 inh set2: reduces Shn3 3'UTR luciferase signal in osteoblasts. Clone20 osteoblast Shn3 3'UTR firefly luciferase, 24 h. actives 0.52% (n = 360,000). inhibition, % at 12.5 µM. AID 588674;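 active means mean inhibition of at least 75% with every replicate also reaching 75%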;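 further: 0% = median of neutral control wells and 100% = pilot-screen positive control compound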
CF NFkB block: inhibitors of cystic fibrosis induced NF-kB. KKLEB NF-kB-GFP reporter, PAF-induced, GFP fluorescence overnight. inhibition, % at 5 µM. actives 0.86% (n = 360,000). AID 588850;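 active means at least 50% inhibition at 5 µM, scaled per plate between neutral and stimulator controls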;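 further: PAF is a Pseudomonas aeruginosa culture filtrate used as stimulus; plate controls were PAF-stimulated DMSO wells for no effect and unstimulated DMSO wells for full effect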
Numbers without * were called inactive; / = no result shown. Only some compounds are listed: those with a hit (about 2.9% of all), similar ones and a draw of the others.

SMILES | MITF TRPM1 inh | Peg3 promoter | KKLEB tox | EBV LMP1 NFkB | Shn3 inh set2 | CF NFkB block
COc1ccc(/C(C)=N/NC2=NCCN2)cc1Cl | 2 | 7 | 7 | 1 | 27 | 1
O=C(Cc1ccccc1Cl)c1ccccc1 | -15 | -8 | 19 | -6 | -6 | 1
CCCCC[C@H](O)/C=C/C1C(=O)C=C[C@H]1C/C=C\CCCC(=O)OC (stereo partly drawn) | 64* | 95* | 2 | -1 | -2 | 48
CCOC(=O)C1=CCN(S(=O)(=O)c2ccc(C)cc2)C1c1ccc(C(C)C)cc1 (stereo not drawn) | / | 26 | -7 | / | -35 | 14
Cc1nc(Cc2nnc(SC(C)C(=O)Nc3ccccc3)o2)cs1 (stereo not drawn) | / | -12 | -6 | 1 | -6 | 12
CC1=C(C(=O)Nc2ccccc2)C(c2ccc(C)cc2)N=C(Nc2nc3ccccc3o2)N1 (stereo not drawn) | 22 | 77* | -17 | -16 | 68 | 1
CC1(C)CC(=O)C(C(c2ccc3c(c2)OCO3)C2C(=O)CC(C)(C)CC2=O)C(=O)C1 | / | -3 | -2 | / | 5 | -2
CCn1c(=O)c([N+](=O)[O-])c(Cl)c2ccccc21 | 94* | 108* | -2 | -4 | 96* | 67*
O=C(Nc1cccc(C(=O)NC2CCCCC2)c1)c1ccccc1 | -3 | -8 | -9 | -5 | -3 | 3
CN(CC(=O)Nc1ccc(OC(F)(F)F)cc1)C(=O)c1ccccc1SCC(=O)N1CCCC1 | 2 | -20 | 13 | 0 | 0 | -34
CC(=O)NC(c1cccc([N+](=O)[O-])c1)c1ccc2cccnc2c1O (stereo not drawn) | 44 | 41 | -1 | 62* | 91* | 1
Cc1cccc(OCCN2CSC(=S)N(C)C2)c1 | 21 | 57* | -2 | 25 | -3 | -5
COC(=O)C1=C(C)N(Cc2ccccc2)C(=NCC(C)C)N[C@H]1c1cccc(F)c1 | -4 | 83* | -19 | 5 | -10 | 30
C[C@@H]1CN([C@@H](C)CO)C(=O)CCCn2nncc2CO[C@@H]1CN(C)C(=O)Nc1ccc2c(c1)OCO2 | / | 2 | 6 | 17 | -17 | 3
O=[N+]([O-])c1c(Nc2ccc(O)cc2)cc(Cl)c2nonc12 | 96* | 103* | -76* | 13 | 95* | 103*
Cc1ccccc1Cn1cc(NC(=O)c2nn(C)cc2Cl)cn1 | -22 | -35 | 2 | -2 | -16 | 7
CSc1cc(-c2ccc(Cl)cc2)n(Cc2ccccc2)c(=O)c1C#N | 10 | 54* | -54* | -13 | 40 | 70*
CC1CCC(NC(=O)C(NS(=O)(=O)c2ccc(Br)cc2)C(C)C)CC1 (stereo not drawn) | / | -53 | 3 | -6 | -17 | 4
O=C(CCCc1ccccc1)Nc1cccc(C(=O)O)c1 | 70* | 40 | 2 | 46* | 7 | 2
O=Cc1ccc(O)c2ncccc12 | 63* | 39 | -4 | 59* | 70 | -2
N#Cc1cccc(OC(=O)C2CCN(C(=O)c3ccc(F)cc3)CC2)c1 | / | -4 | 3 | 35 | -18 | 7
C[C@@H]1CN([C@@H](C)CO)C(=O)CCCn2nncc2CO[C@H]1CN(C)Cc1ccc2c(c1)OCCO2 | / | 7 | 17 | -9 | 7 | -13
O=C(C[C@H]1C[C@H]2c3cc(NS(=O)(=O)c4ccc(F)cc4)ccc3O[C@H]2[C@H](CO)O1)NCc1ccncc1 | / | -6 | -13 | 2 | -5 | 1
CCOC(=O)c1c(CSc2ccc(CC)cc2)oc2ccc(O)c(CN(C)C)c12 | 45 | 98* | -21 | -15 | 90* | 38
CN1CCC(NCCC(c2ccc(F)cc2)c2ccc(Cl)cc2)CC1 (stereo not drawn) | 80* | 94* | -4 | -63 | -15 | 8
SMILES | MITF TRPM1 inh | Peg3 promoter | KKLEB tox | EBV LMP1 NFkB | Shn3 inh set2 | CF NFkB block
CC1CNC(=S)N(c2ccccc2)C1=O (stereo not drawn) | -7 | 62* | -1 | 2 | 63 | -12
O=C(Nc1cccc(S(=O)(=O)NC2=NCCC2)c1)C1CC(=O)N(c2ccc3c(c2)OCCO3)C1 (stereo not drawn) | 4 | -2 | 3 | 5 | 87* | -6
Cc1ccc(-c2cc(NC(=O)CCl)n(-c3ccccc3)n2)cc1 | -12 | 37 | -14 | -10 | / | -48
O=C(CCl)N(c1ccccc1)c1ccccc1 | 47 | 47 | -15 | 1 | -4 | 56*
CSc1ccccc1NC(=O)C1(C)CCN1C(=O)Cc1ccc(-c2ccccc2)cc1 (stereo not drawn) | / | 28 | -11 | / | 11 | 13
Cc1c(N=Nc2c(-c3ccc([N+](=O)[O-])cc3)[nH]n(C(N)=S)c2=O)cccc1[N+](=O)[O-] | 62* | 16 | -46 | 33 | 16 | 26
CCCCN1C(=O)C(CC(=O)NC2CC2)CC(C(=O)N(CC)CC)=C1C (stereo not drawn) | / | 3 | 10 | 3 | 7 | -17
Cc1cn([C@H]2C[C@H](O)[C@@H](CNCc3ccccc3OCCCN3CCOCC3)O2)c(=O)[nH]c1=O | / | -7 | 1 | 5 | 16 | 6
O=C(COC(=O)c1ccc[nH]c1=O)Nc1ccc(N2CCCCC2)cc1 | 78* | 29 | 0 | 46* | 79 | -1
CC(=O)NC(C)(c1ccccc1)c1nc(-c2cccc3cccnc23)cs1 (stereo not drawn) | / | 17 | -9 | / | 7 | 2
Cc1cc2nc(CN(C)C(=O)C3CCC(=O)N(C4CCCC4)C3)[nH]c2cc1C (stereo not drawn) | / | 11 | -14 | 2 | 3 | 17
CN(Cc1ccccc1)C(=O)c1ccc(Cc2cn(C)c3ccccc23)nc1 | / | 11 | 7 | / | 1 | -16
O=C(N/N=C/c1cccnc1)c1cccc(Br)c1 | -4 | -19 | -9 | 11 | -15 | 20
Oc1ccc(C[C@H]2CNC(=S)N2C[C@H]2CCCN2C[C@H](Cc2ccccc2)N2C[C@H](Cc3ccc(O)cc3)N(CC3CCCCCC3)C2=S)cc1 | / | 76* | -21 | / | -1 | 45
O=C(CN1C(=O)NC2(CCc3ccccc32)C1=O)c1ccc(Cl)cc1 (stereo not drawn) | 4 | -5 | 0 | 4 | 4 | 1
CC1CCCN(c2ncnc3c2cnn3-c2ccccc2)C1 (stereo not drawn) | 41 | 2 | -54* | 20 | 25 | -34
CCN1CCN(C(=O)c2cc(COc3ccc4ncccc4c3)on2)CC1 | 7 | 39 | -2 | 19 | 54 | 5
